Columns and labels:
Assay in all cases: log2 ratio of Biotin-Ahx-Ub-VS probe labelling (fragment/DMSO); higher = less target engagement (more negative = stronger competition), active = hit call of the paper (q ≤ 0.05, log2 ratio ≤ -1)
Conditions in all cases: compound concentration: 200 uM; treatment time: 3 h
OTUD6B = molecular target: T1, OTUD6B (UniProt Q8N6M0)
T1 sequence (whole entry): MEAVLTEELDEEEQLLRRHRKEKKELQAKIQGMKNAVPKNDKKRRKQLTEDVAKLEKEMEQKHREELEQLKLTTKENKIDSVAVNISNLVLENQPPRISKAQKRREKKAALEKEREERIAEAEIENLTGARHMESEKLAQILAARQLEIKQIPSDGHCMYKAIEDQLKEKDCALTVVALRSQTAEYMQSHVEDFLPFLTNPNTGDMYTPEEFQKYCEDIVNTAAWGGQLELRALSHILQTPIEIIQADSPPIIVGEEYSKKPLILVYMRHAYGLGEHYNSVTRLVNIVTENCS
Method in brief: (§1)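 Lysate from HEK293T cells, 495 µg per sample in Tris/CHAPS/IGEPAL buffer with protease inhibitors, was treated for 3 h in triplicate with fragment at 200 µM or vehicle. Biotin-Ahx-Ub-VS was next added at 0.5 µM final for 1 h. The labelled DUBs were enriched with NeutrAvidin, digested with LysC and trypsin, and run by diaPASEF LC-MS/MS, with values given as average log2 fragment/vehicle ratios by unpaired t-test on global-median-normalised Spectronaut quantities of proteins with ≥2 unique peptides.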

OTUD7B = molecular target: T2, OTUD7B (UniProt Q6GQQ9)
T2 sequence (whole entry): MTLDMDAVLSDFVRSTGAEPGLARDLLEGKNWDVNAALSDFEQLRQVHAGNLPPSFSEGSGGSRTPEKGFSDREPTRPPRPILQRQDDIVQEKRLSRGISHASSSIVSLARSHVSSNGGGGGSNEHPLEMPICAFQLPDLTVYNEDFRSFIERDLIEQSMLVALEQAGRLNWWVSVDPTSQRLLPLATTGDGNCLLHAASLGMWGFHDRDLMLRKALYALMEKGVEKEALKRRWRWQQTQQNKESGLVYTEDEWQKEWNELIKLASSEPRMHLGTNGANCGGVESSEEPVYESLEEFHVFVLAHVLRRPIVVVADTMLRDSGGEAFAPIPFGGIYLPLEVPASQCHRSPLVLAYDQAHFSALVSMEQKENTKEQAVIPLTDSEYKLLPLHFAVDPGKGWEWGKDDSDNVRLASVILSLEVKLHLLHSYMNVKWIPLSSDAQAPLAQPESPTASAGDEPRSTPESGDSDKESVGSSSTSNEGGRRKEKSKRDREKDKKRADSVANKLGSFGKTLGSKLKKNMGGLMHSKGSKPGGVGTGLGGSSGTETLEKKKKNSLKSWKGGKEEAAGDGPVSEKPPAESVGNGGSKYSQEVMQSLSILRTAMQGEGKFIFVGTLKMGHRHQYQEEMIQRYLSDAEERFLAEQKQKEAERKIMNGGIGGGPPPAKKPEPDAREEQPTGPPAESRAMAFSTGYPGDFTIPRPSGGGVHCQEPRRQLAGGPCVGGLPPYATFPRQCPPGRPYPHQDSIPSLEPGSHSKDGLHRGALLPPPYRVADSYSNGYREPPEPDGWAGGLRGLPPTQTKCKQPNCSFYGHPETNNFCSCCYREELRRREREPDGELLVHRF
Method in brief: as §1

PRPF8 = PRPF8 (UniProt Q6P2Q9)
Method in brief: as §1

PSMD7 = molecular target: T3, PSMD7 (UniProt P51665)
T3 sequence (whole entry): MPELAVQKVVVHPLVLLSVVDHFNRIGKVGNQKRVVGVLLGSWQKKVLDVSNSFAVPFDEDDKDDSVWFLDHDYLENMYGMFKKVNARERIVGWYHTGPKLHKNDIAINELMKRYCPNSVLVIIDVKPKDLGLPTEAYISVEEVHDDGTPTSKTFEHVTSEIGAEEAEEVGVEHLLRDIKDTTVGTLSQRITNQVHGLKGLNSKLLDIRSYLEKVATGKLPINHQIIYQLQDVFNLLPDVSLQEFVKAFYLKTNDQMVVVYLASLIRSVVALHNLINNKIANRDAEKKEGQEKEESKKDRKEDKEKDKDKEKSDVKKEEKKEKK
Method in brief: as §1

UCHL1 = UCHL1 (UniProt P09936)
Method in brief: as §1

UCHL3 = molecular target: T4, UCHL3 (UniProt P15374)
T4 sequence (whole entry): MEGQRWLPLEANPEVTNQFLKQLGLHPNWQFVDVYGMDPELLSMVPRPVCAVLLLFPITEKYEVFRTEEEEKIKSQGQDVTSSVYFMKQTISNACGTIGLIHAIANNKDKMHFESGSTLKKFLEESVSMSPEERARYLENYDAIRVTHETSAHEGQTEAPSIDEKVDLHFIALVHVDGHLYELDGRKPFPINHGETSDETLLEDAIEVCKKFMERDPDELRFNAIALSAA
Method in brief: as §1

UCHL5 = molecular target: T5, UCHL5 (UniProt Q9Y5K5)
T5 sequence (whole entry): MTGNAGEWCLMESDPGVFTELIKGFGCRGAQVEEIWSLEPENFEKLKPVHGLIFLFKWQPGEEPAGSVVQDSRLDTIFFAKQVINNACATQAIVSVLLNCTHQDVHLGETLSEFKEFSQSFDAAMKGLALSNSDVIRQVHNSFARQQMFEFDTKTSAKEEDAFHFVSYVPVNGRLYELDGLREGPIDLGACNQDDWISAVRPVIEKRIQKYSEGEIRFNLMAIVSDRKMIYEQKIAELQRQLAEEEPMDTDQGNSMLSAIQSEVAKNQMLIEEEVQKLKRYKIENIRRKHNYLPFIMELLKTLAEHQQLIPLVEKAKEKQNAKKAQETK
Method in brief: as §1

USP10 = USP10 (UniProt Q14694)
Method in brief: as §1

USP15 = molecular target: T6, USP15 (UniProt Q9Y4E8)
T6 sequence (whole entry): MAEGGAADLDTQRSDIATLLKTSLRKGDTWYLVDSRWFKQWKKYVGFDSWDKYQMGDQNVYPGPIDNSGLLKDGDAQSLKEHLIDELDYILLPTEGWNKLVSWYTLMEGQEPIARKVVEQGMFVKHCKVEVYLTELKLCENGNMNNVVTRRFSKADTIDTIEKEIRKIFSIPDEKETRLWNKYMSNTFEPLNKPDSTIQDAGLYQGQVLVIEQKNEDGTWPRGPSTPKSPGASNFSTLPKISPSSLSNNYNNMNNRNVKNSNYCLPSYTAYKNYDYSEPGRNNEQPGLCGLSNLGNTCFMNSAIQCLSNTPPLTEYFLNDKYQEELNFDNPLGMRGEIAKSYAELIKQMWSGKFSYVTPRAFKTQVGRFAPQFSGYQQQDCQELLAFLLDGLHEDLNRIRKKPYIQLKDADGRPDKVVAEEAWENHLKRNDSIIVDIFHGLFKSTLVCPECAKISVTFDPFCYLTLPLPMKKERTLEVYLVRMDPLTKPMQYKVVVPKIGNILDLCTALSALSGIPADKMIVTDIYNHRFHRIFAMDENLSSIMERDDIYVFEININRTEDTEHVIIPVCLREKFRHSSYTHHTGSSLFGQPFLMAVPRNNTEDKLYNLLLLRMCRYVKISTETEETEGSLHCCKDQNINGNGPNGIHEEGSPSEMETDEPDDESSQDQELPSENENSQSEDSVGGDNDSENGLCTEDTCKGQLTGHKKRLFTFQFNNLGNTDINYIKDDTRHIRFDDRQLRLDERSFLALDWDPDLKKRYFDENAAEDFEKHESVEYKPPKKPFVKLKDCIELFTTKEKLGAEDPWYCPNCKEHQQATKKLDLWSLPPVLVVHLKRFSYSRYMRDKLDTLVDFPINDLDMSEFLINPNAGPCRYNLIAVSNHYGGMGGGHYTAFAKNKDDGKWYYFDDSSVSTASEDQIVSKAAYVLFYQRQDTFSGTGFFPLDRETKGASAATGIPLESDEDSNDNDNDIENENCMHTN
Method in brief: as §1

USP16 = USP16 (UniProt Q9Y5T5)
Method in brief: as §1

Measured: log2 ratio of Biotin-Ahx-Ub-VS probe labelling

Sequence of USP10 (Q14694 whole entry): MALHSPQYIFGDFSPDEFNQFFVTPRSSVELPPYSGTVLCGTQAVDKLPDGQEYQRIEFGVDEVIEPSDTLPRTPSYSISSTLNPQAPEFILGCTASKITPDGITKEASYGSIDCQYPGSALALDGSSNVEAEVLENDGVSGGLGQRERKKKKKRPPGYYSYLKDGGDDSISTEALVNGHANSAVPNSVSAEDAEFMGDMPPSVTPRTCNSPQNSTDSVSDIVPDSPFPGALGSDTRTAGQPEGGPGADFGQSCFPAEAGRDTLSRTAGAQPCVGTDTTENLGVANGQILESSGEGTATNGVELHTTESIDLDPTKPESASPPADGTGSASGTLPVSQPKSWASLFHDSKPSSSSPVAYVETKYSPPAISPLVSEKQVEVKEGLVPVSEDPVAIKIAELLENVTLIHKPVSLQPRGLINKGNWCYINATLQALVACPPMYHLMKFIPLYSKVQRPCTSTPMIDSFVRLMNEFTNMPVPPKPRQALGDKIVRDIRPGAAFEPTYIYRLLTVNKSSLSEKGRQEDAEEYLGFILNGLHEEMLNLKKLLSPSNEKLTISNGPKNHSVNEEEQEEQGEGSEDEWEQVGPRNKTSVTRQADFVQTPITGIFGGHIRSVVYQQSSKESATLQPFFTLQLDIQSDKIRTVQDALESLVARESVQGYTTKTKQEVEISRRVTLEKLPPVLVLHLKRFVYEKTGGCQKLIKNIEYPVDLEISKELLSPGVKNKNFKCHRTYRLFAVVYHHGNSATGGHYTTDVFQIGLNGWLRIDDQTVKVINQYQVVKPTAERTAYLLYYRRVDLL
Sequence of UCHL1 (P09936 whole entry, looked up): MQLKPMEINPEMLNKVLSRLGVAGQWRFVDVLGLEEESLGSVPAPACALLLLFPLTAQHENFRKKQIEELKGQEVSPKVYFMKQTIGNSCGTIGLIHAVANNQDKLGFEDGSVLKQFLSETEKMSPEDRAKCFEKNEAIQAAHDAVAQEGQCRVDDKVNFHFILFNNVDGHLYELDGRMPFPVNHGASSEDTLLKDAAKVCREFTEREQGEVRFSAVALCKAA
Sequence of USP16 (Q9Y5T5 whole entry, looked up): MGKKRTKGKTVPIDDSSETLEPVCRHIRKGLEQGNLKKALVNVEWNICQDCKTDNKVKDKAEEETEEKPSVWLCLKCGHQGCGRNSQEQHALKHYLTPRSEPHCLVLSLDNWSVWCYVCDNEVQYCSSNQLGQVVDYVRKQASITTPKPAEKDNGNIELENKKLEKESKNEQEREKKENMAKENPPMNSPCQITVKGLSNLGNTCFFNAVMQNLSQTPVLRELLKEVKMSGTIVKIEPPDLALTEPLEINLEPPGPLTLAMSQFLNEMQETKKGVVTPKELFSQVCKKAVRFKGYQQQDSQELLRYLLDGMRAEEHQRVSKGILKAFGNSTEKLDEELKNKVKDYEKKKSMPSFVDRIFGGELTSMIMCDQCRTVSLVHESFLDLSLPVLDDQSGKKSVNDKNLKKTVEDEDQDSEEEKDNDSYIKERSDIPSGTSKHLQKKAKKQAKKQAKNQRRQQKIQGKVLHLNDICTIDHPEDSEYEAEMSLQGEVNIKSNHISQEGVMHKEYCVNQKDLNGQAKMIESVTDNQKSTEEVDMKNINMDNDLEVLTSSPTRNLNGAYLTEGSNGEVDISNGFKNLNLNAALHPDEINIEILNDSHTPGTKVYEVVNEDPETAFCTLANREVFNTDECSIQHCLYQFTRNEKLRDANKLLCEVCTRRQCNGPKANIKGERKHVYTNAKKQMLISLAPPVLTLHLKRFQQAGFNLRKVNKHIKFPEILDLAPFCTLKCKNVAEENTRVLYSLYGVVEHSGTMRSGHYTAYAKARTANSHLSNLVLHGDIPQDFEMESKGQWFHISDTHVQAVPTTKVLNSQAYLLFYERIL

O=C(CCl)NCCC1COCCO1 (stereo not given)
inactive: OTUD6B -0.0161 | OTUD7B -0.0714 | PRPF8 -0.0389 | PSMD7 -0.237 | UCHL3 0.227 | UCHL5 -0.221 | USP10 -0.143 | USP15 0.0547 | USP16 -0.519
active: UCHL1 -1.39

— the supplement of paper PMC11732987, “Enantioselective OTUD7B fragment discovery through chemoproteomics screening and high-throughput optimisation” (Communications Chemistry, 2025)
